NPC1 prom act = NPC1 promoter activation | Potency, µM (titrated, usually from 9.22 µM), most hits filed as activators | 2.4% of 320,000 active | Huh7 NPC1 promoter luciferase reporter, 24 h; also: nearly all actives have a fitted effect of over 60% in size
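Quantitative HTS used a cell-based reporter: Huh7 cells stably bearing the NPC1 promoter upstream of luciferase were treated with compounds for 24 h, and promoter activation was read as luminescence.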
FLuc modulator = inhibits or activates purified firefly luciferase, miR-21 counter-screen; P08659; purified FLuc, Km substrates, luminescence inhibition; Potency, µM (top dose mostly 57.5 µM), hits mostly inhibitors; 6.9% of 360,000 active; AID 588342; also: nearly all actives have a fitted effect of over 55% in size
Target sequence (P08659 whole entry, looked up): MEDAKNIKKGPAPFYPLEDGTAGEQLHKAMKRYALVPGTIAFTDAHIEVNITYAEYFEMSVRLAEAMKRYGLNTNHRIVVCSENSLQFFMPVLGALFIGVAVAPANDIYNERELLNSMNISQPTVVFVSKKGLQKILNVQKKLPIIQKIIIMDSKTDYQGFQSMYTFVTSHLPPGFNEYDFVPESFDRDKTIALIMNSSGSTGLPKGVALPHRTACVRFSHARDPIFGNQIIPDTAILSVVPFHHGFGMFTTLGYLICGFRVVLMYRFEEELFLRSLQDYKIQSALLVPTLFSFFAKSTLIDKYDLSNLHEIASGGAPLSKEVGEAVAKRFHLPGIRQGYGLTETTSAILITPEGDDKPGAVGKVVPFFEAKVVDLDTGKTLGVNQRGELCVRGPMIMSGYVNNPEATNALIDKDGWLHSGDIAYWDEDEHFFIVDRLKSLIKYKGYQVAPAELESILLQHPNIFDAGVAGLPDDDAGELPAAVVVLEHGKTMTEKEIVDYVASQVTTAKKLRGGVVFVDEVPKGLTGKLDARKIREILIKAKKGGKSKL
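Purified P. pyralis luciferase (10nM final) with 10uM D-luciferin and 10uM ATP (Km levels) in 50mM Tris acetate pH 7.5, 10mM Mg acetate, 0.01% Tween-20, 0.05% BSA; qHTS 6-point titration, ~60 µM downward; luminescence read.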
p53 reactivation = mutant p53 re-activation in reporter cells | H1299 p53-A138V BP100-luciferase reporter, luminescence, 24 h | Potency, µM (doses to about 92.2 µM), most hits filed as activators | 0.063% of 320,000 active | AID 504706; also: nearly all actives have a fitted effect of over 45% in size
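H1299 (p53-null), stable ts p53-A138V + BP100-Luc; 1000 cells/well, Opti-MEM/10% FBS; cpd 4 pt, 1:5; 24 h, 37 deg C, 5% CO2; detection reagent 10 min RT; luminescence.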
SMN2 splice enh = enhancers of SMN2 splice variant expression; HEK293 SMN2-luciferase splicing reporter, luminescence, 30-36 h; Potency, µM (top dose mostly 46.1 µM), usual class: activators; 2.8% of 210,000 active; AID 1458; also: nearly all actives have a fitted effect of over 55% in size
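HEK293 cells carry an SMN2 […]–luciferase reporter in which exon 7 inclusion puts luciferase in frame. Cells were plated 10-12 h before compound addition, then incubated 30-36 h at 37C. ONE-Glo luminescence was read; sodium butyrate at 4.5 mM final served as control.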
Rab9 promoter act = activators of Rab9 promoter; Huh7 Rab9 promoter-luciferase reporter, luminescence, 24 h; Potency, µM (series often up to 9.22 µM), most hits filed as activators; 2.8% of 320,000 active; also: nearly all actives have a fitted effect of over 60% in size
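Rab9 promoter-driven luciferase in stably transfected Huh7 cells; 1500 cells/well rested 2 h, exposed to compound in DMSO for 24 h at 37 °C, 5% CO2. Luminescence read 10 min after adding luciferase reagent at ambient temperature.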
ELG1 genotox = genotoxicity induction in ELG1-luciferase HEK293T cells; HEK293T ELG1-luciferase reporter, luminescence, 16 h; Potency, µM (series often up to 46 µM), actives largely listed as activators; 1.3% of 330,000 active; AID 504466; also: nearly all actives have a fitted effect of over 60% in size
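Screening used a luciferase reporter fused to human ELG1 in HEK293T cells. Luminescence was read on a CCD plate imager after 16 hr exposure and 30 min ONE-Glo incubation.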
Large screens that a line does not name were inactive. Shown are actives, neighbours in structure and some others; about 7.3% of the full set was active somewhere. Calls follow the shape of the dose curve; as a rule, active = well fitted curve in the direction sought with a large enough effect; inconclusive = small, poorly fitted or top-dose-only effect, or another doubt; inactive = no such curve, though single readings can be large; an effect the other way counts as inactive or inconclusive.

O=C(Nc1nc2ccc(Br)cc2s1)c1ccco1	NPC1 prom act 1.26µM, FLuc modulator 3.01µM, p53 reactivation inconclusive, Rab9 promoter act 0.631µM, ELG1 genotox inconclusive (no result: SMN2 splice enh)
CCOc1cc(CNC(=O)c2ccc3c(c2)N(C)C(=O)C2CCCCN32)cc(OCC)c1OCC (configuration not stated)	none (no result: NPC1 prom act, p53 reactivation, SMN2 splice enh, Rab9 promoter act, ELG1 genotox)
CN1C(=O)C(CC(=O)O)S/C1=N\N=C\c1ccc(O)cc1O (configuration not stated)	FLuc modulator 15.1µM (no result: SMN2 splice enh)
O=C(Cn1c2ccc(F)cc2c2nc3n(c(=O)c21)CCS3)Nc1ccccc1F	none
CCOc1ccc2oc(=O)cc(CN3CCN(C(=O)c4ccc(Cl)cc4)CC3)c2c1	none (no result: NPC1 prom act, p53 reactivation, Rab9 promoter act, ELG1 genotox)
COC(=O)c1ccc(NC(=O)c2cc[n+](Cc3ccccc3)cc2)cc1	none (no result: SMN2 splice enh)
COc1cccc(CNC(=O)C(Cc2ccccc2)NS(=O)(=O)c2ccc3c(c2)CCN3C(C)=O)c1 (configuration not stated)	none (no result: NPC1 prom act, p53 reactivation, Rab9 promoter act, ELG1 genotox)
COc1ccc(C(=O)Nc2cccc(C)c2)cc1	NPC1 prom act 1.3µM, FLuc modulator 3.4µM, SMN2 splice enh 11µM, Rab9 promoter act 1.3µM, ELG1 genotox inconclusive
COc1ccc(Cl)cc1NC(=O)Cc1coc2c(C)c(C)ccc12	none (no result: NPC1 prom act, p53 reactivation, Rab9 promoter act, ELG1 genotox)
C=CCn1c(COc2ccc(OC)cc2)nc2ccccc21	NPC1 prom act inconclusive, FLuc modulator 17µM, Rab9 promoter act inconclusive, ELG1 genotox inconclusive (no result: SMN2 splice enh)
CCN(c1ccccc1)S(=O)(=O)c1ccc(NC(=O)c2nc(SC)ncc2Cl)cc1	none (no result: NPC1 prom act, p53 reactivation, Rab9 promoter act, ELG1 genotox)
COc1ccccc1-c1nc(SCC(=O)NCc2ccccc2)c2c(=O)n(C)c(=O)n(C)c2n1	none (no result: NPC1 prom act, p53 reactivation, SMN2 splice enh, Rab9 promoter act, ELG1 genotox)
CN=c1scc(-c2ccccc2F)n1/N=C(\C)c1cccnc1	NPC1 prom act 1.4µM, FLuc modulator 7.6µM, SMN2 splice enh 11µM, Rab9 promoter act 1.8µM, ELG1 genotox inconclusive
Cc1ccnc(NC(=O)c2cnc(Cl)c(Cl)c2)c1	FLuc modulator 17µM, p53 reactivation inconclusive, ELG1 genotox inconclusive (no result: SMN2 splice enh)
Cc1oc(/N=C/c2ccc(O)cc2O)c(C#N)c1C	FLuc modulator 17µM
O=C(NNC(=S)NC(=O)c1sc2ccccc2c1Cl)c1ccc(Cl)cc1	FLuc modulator inconclusive
CCC(C)N(C(=O)CSc1nc(C)nc2ccccc12)C1CCS(=O)(=O)C1 (configuration not stated)	none (no result: SMN2 splice enh)
O=C(CNc1ccc(Br)cc1)c1ccccc1	FLuc modulator inconclusive, ELG1 genotox inconclusive
COc1ccc(C(=O)Nc2ccc3c(c2)N(C2CCCC2)C(=O)c2ccccc2S3)cc1OC	none (no result: NPC1 prom act, p53 reactivation, SMN2 splice enh, Rab9 promoter act, ELG1 genotox)
O=C(Nc1ccc2c(c1)CCC2)c1cc(F)cc(F)c1	NPC1 prom act 2.5µM, FLuc modulator 3µM, p53 reactivation inconclusive, Rab9 promoter act 1.4µM, ELG1 genotox inconclusive (no result: SMN2 splice enh)
COc1ccc(CC(=O)Nc2cccc(C(=O)Nc3cccc(C)c3)c2)cc1	none (no result: SMN2 splice enh)
COc1cc(NC(=O)c2cc(-c3cccc(OC)c3)n[nH]2)cc(OC)c1	FLuc modulator 12µM (no result: NPC1 prom act, p53 reactivation, SMN2 splice enh, Rab9 promoter act, ELG1 genotox)
O=C(NCc1cccc(Cl)c1)c1cnc(N2CCCCC2)c2ccccc12	none (no result: NPC1 prom act, p53 reactivation, SMN2 splice enh, Rab9 promoter act, ELG1 genotox)
Cc1cc(NC(=O)c2cc(-c3ccc(OC(C)C)cc3)nc3ccccc23)no1	FLuc modulator 3.01µM (no result: SMN2 splice enh)
O=C(c1cc2nc(-c3ccco3)cc(C(F)(F)F)n2n1)N1CCCCCC1	FLuc modulator 21µM
CC(C)(C)NC(=O)NC(=O)COc1ccccc1C#N	NPC1 prom act 3.98µM, FLuc modulator 8.49µM, SMN2 splice enh inconclusive, Rab9 promoter act 1.58µM, ELG1 genotox 1.3µM (no result: p53 reactivation)
O=C(/C=C/c1ccc([N+](=O)[O-])cc1)NCc1ccccn1	none
N=C1C(c2nc3ccccc3s2)=C(O)CN1Cc1ccco1	NPC1 prom act inconclusive, FLuc modulator inconclusive, p53 reactivation inconclusive, SMN2 splice enh inconclusive, Rab9 promoter act inconclusive, ELG1 genotox 9.2µM
N#CCCn1c(=O)c(-c2cccs2)nc2cnc(Oc3ccccc3)nc21	none (no result: NPC1 prom act, FLuc modulator, p53 reactivation, Rab9 promoter act, ELG1 genotox)
COC(=O)c1ccc2nc(NC(=O)C(C)C)sc2c1	NPC1 prom act 2µM, FLuc modulator 8.5µM, SMN2 splice enh 5.6µM, Rab9 promoter act 1.1µM, ELG1 genotox inconclusive
N#C/C(=N\Nc1cccc(F)c1)C(=N)N1CCCCCC1	NPC1 prom act 0.5µM, FLuc modulator 2.4µM, p53 reactivation inconclusive, SMN2 splice enh 13µM, Rab9 promoter act 0.56µM, ELG1 genotox inconclusive
Cc1ccc(C(=O)NCC(=O)Nc2cc(C)ccn2)cc1	FLuc modulator 27µM, ELG1 genotox inconclusive (no result: SMN2 splice enh)
N#C/C(=N\Nc1ccc(F)cc1)C(=N)N1CCCCC1	NPC1 prom act 0.56µM, FLuc modulator 3µM, p53 reactivation inconclusive, Rab9 promoter act 0.63µM, ELG1 genotox 1.6µM (no result: SMN2 splice enh)
CC(C)CC(=O)Nc1ccc(-c2cn3cccnc3n2)cc1	NPC1 prom act inconclusive, FLuc modulator 15.1µM, ELG1 genotox inconclusive (no result: SMN2 splice enh)
COc1ccc(C(=O)N2CCC[C@@]3(CCN(C(=O)Nc4ccccc4)C3)C2)cc1	none (no result: NPC1 prom act, FLuc modulator, p53 reactivation, Rab9 promoter act, ELG1 genotox)
Nc1cccc2cc(S(=O)(=O)Nc3ccc(C(=O)O)cc3)ccc12	none (no result: NPC1 prom act, FLuc modulator, p53 reactivation, Rab9 promoter act, ELG1 genotox)
CCN(CC)CCC[C@H](C)Nc1c2ccc(Cl)cc2nc2ccc(OC)cc12	none (no result: NPC1 prom act, FLuc modulator, p53 reactivation, Rab9 promoter act, ELG1 genotox)

Source: PubChem (National Center for Advancing Translational Sciences (NCATS))
